Gli-Sufu block: Gli-Sufu pathway antagonists, primary screen, luciferase luminescence, Sufu-KO-LIGHT cells, uHTS. Sufu-KO-LIGHT fibroblasts, Gli luciferase reporter luminescence. 340,000 compounds, 0.74% hits. inhibition, % at 5 µM;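 active = inhibition above about 55%, limit read from the data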
Mdm2-MdmX inh: inhibitors of human Mdm2-MdmX association, primary screen, cell-based, luminescence, split luciferase, SaOS-2, uHTS; inhibition, % at 8 µM; 330,000 compounds, 3% hits; Protein Mdm4 (Homo sapiens) + E3 ubiquitin-protein ligase Mdm2 (Homo sapiens), …; SaOS-2 split-luciferase Mdm2/MdmX complementation; AID 485346, 2010;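 active = inhibition of at least 50% at 8 µM in the primary screen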
697 NFkB inh: inhibitors of PMA/ionomycin-induced NF-kB reporter, 697 cells, primary screen, B-cell NF-kB inhibitor project, cell-based, luminescence, uHTS. inhibition, % at 4 µM. 697 B-cell NF-kB luciferase reporter, 16 h. 330,000 compounds, 0.33% hits. AID 435022, 2010; in the data active = inhibition above about 35%
KLF5 inhibitor: KLF5 expression inhibitors, primary screen, DLD-1 cells, luminescence; DLD-1 KLF5 promoter-luciferase reporter; inhibition, % at 5 µM; 290,000 compounds, 0.23% hits; AID 1700, 2009;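 active = inhibition above a per-plate limit of that plate's mean compound inhibition plus 3 SD, cut at about 60% in these data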;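 note: higher means less KLF5 promoter-driven luciferase light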
aSyn 5UTR inh: MLPCN primary screen, SNCA 5' untranslated region. alpha-synuclein 5'UTR reporter, inhibitor activity. 300,000 compounds, 0.82% hits. inhibition, % (tested at 7.5 µM). AID 1813, 2009; in the data active = inhibition above about 60%;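 note: H4 neuroglioblastoma cells stably carrying SNCA 5'UTR luciferase fusion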
Jurkat NFkB inh: inhibitors of induced NF-kB luciferase reporter, primary screen, TCR NF-kB activation inhibitor project, cell-based, luminescence, uHTS. Jurkat, PMA/ionomycin-induced NF-kB luciferase reporter. 330,000 compounds, 0.53% hits. AID 435003, 2010. inhibition, % at 4 µM; in the data active = inhibition above about 50%
Jurkat NFkB conf: PMA/ionomycin-induced NF-kB reporter inhibitors, Jurkat retest, confirmation, T-cell NF-kB inhibitor project, cell-based, luminescence, single concentration. shares compounds with Jurkat NFkB inh. Jurkat NF-kB luciferase, 16 h. inhibition, % at 4 µM. 2,700 compounds, 27% hits. AID 435020, 2010;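 active = inhibition reaching about 45% at 4 µM in either replicate, limit read from the data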
697 NFkB conf: PMA/ionomycin-induced NF-kB reporter inhibitors, 697 retest, confirmation, B-cell NF-kB inhibitor project, cell-based, luminescence, single concentration; shares compounds with 697 NFkB inh; inhibition, % at 4 µM; 697 B-cell NF-kB luciferase, 16 h; AID 449746, 2010; 2,000 compounds, 35% hits; in the data active = inhibition mostly above about 28%, no sharp cut-off; inactive = mostly below about 22%
Mdm2-MdmX conf: Mdm2-MdmX complex disruptors, retested hits, confirmation, luminescence, single concentration; shares compounds with Mdm2-MdmX inh; Mdm2-MdmX binding, luminescent assay; inhibition, % at 8 µM; 10,000 compounds, 55% hits; AID 489028, 2010; in the data active = inhibition above about 40%
Full FLuc ctr: full-length luciferase signal inhibition, confirmation, counter-screen for Mdm2/MdmX interaction inhibitor project, cell-based, single concentration, SaOS-2; AID 504607, 2011; shares compounds with Mdm2-MdmX inh; inhibition, % at 8 µM; SaOS-2 full-length luciferase counterscreen, luminescence; 6,200 compounds, 77% hits;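 active = mean inhibition at 8 µM reaching about 37%, which flags the compound as non-specific, limit read from the data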;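 note: p53-null SaOS-2 cells with luciferase driven by a doxycycline-inducible promoter; compound on cells about two nights before reading with doxycycline added after day one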
Large screens that a line does not name were inactive (follow-up assays come after a bar, where shown). Only some compounds are listed: those with a hit (about 4.1% of all), similar ones and a draw of the others.

C/C(=N\NC(=O)c1ccc(Cl)c(Cl)c1)c1ccccn1	Mdm2-MdmX inh 83, Jurkat NFkB inh 98 | Jurkat NFkB conf 53 | Mdm2-MdmX conf 81 | Full FLuc ctr inactive
Clc1ccc(-c2cn3c(n2)-c2ccccc2C3)cc1Cl	none | Jurkat NFkB conf inactive
Cc1ccc2nc(CSc3nc(C)cc(C)c3C#N)[nH]c2c1	none | Jurkat NFkB conf inactive
Cc1cc(O)c2c(c1O)C(=O)[C@]13C(=C2O)C(=O)[C@@H]2[C@@H](O)[C@H]1[C@@H]1[C@H](O)[C@H]3C(=O)C3=C(O)c4c(O)cc(C)c(O)c4C(=O)[C@]312	Gli-Sufu block 78, Mdm2-MdmX inh 87, 697 NFkB inh 44, Jurkat NFkB inh 85 (no result: KLF5 inhibitor, aSyn 5UTR inh) | Jurkat NFkB conf 87 | 697 NFkB conf inactive | Mdm2-MdmX conf 85 | Full FLuc ctr inactive
CCCCCCCn1c2c(c(=N)c3ccccc31)CCC2	Gli-Sufu block 89, Mdm2-MdmX inh 89, aSyn 5UTR inh 79, Jurkat NFkB inh 72 | Jurkat NFkB conf 67 | Mdm2-MdmX conf 71 | Full FLuc ctr 37
CC(=O)CSc1ccc(C(=O)O)cn1	none
CCN(CC)c1ccc(/C=N/NC(=O)c2cccc(S(=O)(=O)N3CCOCC3)c2)c(O)c1	Mdm2-MdmX inh 75, aSyn 5UTR inh 129, Jurkat NFkB inh 64 (no result: Gli-Sufu block) | Jurkat NFkB conf inactive | Mdm2-MdmX conf 84 | Full FLuc ctr 53
CC(NC(=O)COC(=O)CCN1C(=O)C2CC=CCC2C1=O)c1ccc(Br)cc1 (stereo not given)	none (no result: KLF5 inhibitor, aSyn 5UTR inh)
CN(C)c1ccc(/C=C/c2ccc3ccccc3[n+]2C)cc1	Gli-Sufu block 87, Mdm2-MdmX inh 87, Jurkat NFkB inh 93 | Jurkat NFkB conf 66 | Mdm2-MdmX conf 82 | Full FLuc ctr inactive
CCCCc1ccc(NC(=S)NCc2ccccc2OC)cc1	none
COc1ccc(NC(=O)c2ccccn2)cc1OC	none
COc1cccc(/C=N/Nc2ncnc(Cl)c2N)c1O	Gli-Sufu block 79, Mdm2-MdmX inh 100, aSyn 5UTR inh 89, Jurkat NFkB inh 56 | Jurkat NFkB conf inactive | Mdm2-MdmX conf 83 | Full FLuc ctr inactive
Cc1ccc(C2=NN(C(=O)CSc3nccn3C)C(c3ccco3)C2)cc1 (stereo not given)	Mdm2-MdmX inh 65, Jurkat NFkB inh 63 | Jurkat NFkB conf inactive | Mdm2-MdmX conf 57 | Full FLuc ctr 68
O=c1ccc2c([nH]1)CCCCCCCCCC2	none
COc1ccc(C(=O)N/N=C(\C)c2ccccn2)cc1OC	Gli-Sufu block 95, Mdm2-MdmX inh 99, Jurkat NFkB inh 96 | Jurkat NFkB conf inactive | Mdm2-MdmX conf inactive

Compound activity as filed in PubChem.
